Of roughly 21,000 targets only a part is listed; those with the largest changes were picked by preference.

The assay deals with XPOT_O43592_877_HIVPACFLAPLK (UniProt O43592). Put plainly: probe-labelled cysteine peptide fold change vs DMSO (competition) (log2 fold change); higher = less target engagement (more negative = stronger competition). Particulars: THP-1, incubation time: 4 h.
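Note: competitive chemoproteomic profiling in live THP-1 cells with an iodoacetamide desthiobiotin (IA-DTB) probe, comparing probe-labelled peptide intensities in compound-treated cells against DMSO-treated controls.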

Chain of UniProt O43592 (O43592 whole entry, looked up): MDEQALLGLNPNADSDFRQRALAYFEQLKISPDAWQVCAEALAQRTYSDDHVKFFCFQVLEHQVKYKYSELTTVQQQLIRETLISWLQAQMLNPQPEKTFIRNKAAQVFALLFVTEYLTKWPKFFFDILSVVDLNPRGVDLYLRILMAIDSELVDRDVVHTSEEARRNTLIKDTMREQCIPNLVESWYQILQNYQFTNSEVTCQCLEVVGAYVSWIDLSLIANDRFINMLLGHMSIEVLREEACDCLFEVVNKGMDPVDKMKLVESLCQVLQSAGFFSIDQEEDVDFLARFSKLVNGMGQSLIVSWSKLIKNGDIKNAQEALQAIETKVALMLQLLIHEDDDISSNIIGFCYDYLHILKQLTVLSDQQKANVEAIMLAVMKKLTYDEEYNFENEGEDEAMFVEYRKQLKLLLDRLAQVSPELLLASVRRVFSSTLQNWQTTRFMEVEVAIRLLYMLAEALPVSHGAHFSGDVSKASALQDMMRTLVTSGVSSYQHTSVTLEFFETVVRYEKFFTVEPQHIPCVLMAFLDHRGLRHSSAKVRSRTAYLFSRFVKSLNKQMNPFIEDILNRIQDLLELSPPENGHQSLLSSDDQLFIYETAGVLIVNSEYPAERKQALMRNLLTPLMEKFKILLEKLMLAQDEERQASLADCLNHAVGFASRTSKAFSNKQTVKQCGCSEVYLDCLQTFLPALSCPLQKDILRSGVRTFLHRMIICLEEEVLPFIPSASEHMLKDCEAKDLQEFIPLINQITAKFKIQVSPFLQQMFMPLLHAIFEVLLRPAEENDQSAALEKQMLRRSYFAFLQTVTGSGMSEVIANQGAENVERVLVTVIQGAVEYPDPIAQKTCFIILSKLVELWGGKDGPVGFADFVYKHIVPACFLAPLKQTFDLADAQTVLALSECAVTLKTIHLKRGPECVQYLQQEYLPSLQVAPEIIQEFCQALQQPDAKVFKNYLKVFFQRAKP

As for `CC1Cc2ccccc2N1C(=O)C1CCCN(C(=O)CCl)C1` (mixture of isomers) [TRIM25 ligand 11 (diastereomer mixture)], the “probe-labelled cysteine peptide fold change” value reads like this: (10 µM) 0.0433; (50 µM) 0.0734.
